Screening data from PubChem BioAssay.
This is a sample that favours compounds with a hit; in the whole collection about 13% have one here.
HCMV antiviral – blocks human cytomegalovirus replication; HFF cells, HCMV-luciferase reporter, 72 h; active compounds read low; activity change, negative = inhibition, % at 57.5 µM; 410,000 tested, 4.5% active; in the data active means activity change below about -60%; inconclusive means no clear call, values can overlap the other calls; inactive means above about -39%
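HFF cells seeded 16 h at 37C, treated with compounds, infected with luciferase-reporter HCMV at MOI 1 PFU/cell; luciferase read at 72 h post infection, normalized to buffer-only and Salinomycin controls.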
HCV inhibitor – HCV inhibition | Huh7.5.1 HCVcc-Cre infection, luciferase reporter, 44 h | Potency, µM (titrated, usually from 41.8 µM), for inactives: at the highest dose activity change, negative = inhibition, usual class: inhibitors | 340,000 tested, 3.4% active | AID 651820; further: potency means the concentration at half of the fitted maximal effect
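Cells seeded at 1,000/well and cultured 4 h, then compounds added followed by HCVcc-Cre virus (~0.5 moi). After 44 h further culture, luciferase substrate was added, plates held 15 min at room temperature, and luminescence read for 15 sec.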
Pf growth 48h – inhibits P. falciparum growth in the first generation, 48 h; P. falciparum luciferase growth in erythrocytes, 48 h; 310,000 tested, 5.9% active; Potency, µM (series often up to 28.7 µM), inactives show at the top dose activity change, negative = inhibition, usual class: inhibitors; further: potency means the concentration at half of the fitted maximal effect
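Firefly luciferase activity from engineered P. falciparum reports growth; inhibitors lower the luminescent signal. Cultures contained 2% hematocrit erythrocytes at 0.1% final parasitemia.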
Pf growth 96h – P. falciparum growth inhibition at 96 hour, primary screen for plastid delayed-death inhibitors; P. falciparum luciferase reporter growth, 96 h; Potency, µM (series often up to 28.7 µM), inactives show top-dose activity change, negative = inhibition, actives largely listed as inhibitors; 320,000 tested, 6.9% active; further: potency means the concentration at half of the fitted maximal effect
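P. falciparum expressing integrated firefly luciferase grown in erythrocytes (2% hematocrit, 0.05% parasitemia final) with compounds for 96 hours at 37 C, 5% CO2. Growth inhibition read as loss of luminescence after adding luciferase detection reagent.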
* marks the source's active call; other numbers are inactive results; u = inconclusive; x = not tested or not shown; ! = repeats disagree; [ ] = another dose, or the depositor's remark. Unless noted, the call rests on the fitted dose curve; in most records, active means well fitted inhibition curve with a large enough effect; inconclusive means small, poorly fitted or top-dose-only effect, or another doubt; inactive means no such curve, though single readings can be large or run the other way. On the % scale 0 is the no-effect control and ±100 the full control effect.

SMILES	HCMV antiviral	HCV inhibitor	Pf growth 48h	Pf growth 96h
C=CCNC(=O)c1cn(CC)c2cc(N3CCN(C(=O)c4ccco4)CC3)c(F)cc2c1=O	-35	-6%	7.4µM*	u
CCOC(=O)c1ccc(NC(=S)N(CCN2CCCCCC2)Cc2cccs2)cc1	u	u	u	-1%
CC(C)N(C(=O)Cn1cc(SCC(=O)Nc2ccccc2F)c2ccccc21)C(C)C	6	x	x	x
Cc1nc(N2CCC(C(N)=O)CC2)c2c(-c3cccs3)csc2n1	u	4%	-5%	-19%
CCN(CC)CC(=O)N1CCCC(N2CCN(c3cccc(C(F)(F)F)c3)CC2)C1 (centres undefined)	-11	u	2%	9.3µM*
CC(C)c1ccc(NC(=S)NN2C(C)CCCC2C)cc1 (centres undefined)	-5	2%	u	6.6µM*
c1ccc(Cn2cnc3ccccc32)cc1	14	u	1%	8.3µM*
CC(=O)N1CCc2c(sc3c2c(=O)n(-c2ccccc2)c(=O)n3CC(=O)Nc2ccccc2C)C1	14	x	x	x
CCc1ccc(N(CC)C(=O)Cn2cnc3sc(C)c(S(=O)(=O)N4CCN(c5ncccn5)CC4)c3c2=O)cc1	-18	x	x	x
COc1cccc(NC(=O)/C=C/c2ccccc2[N+](=O)[O-])c1	77	u	168%	u
COc1ccc(-c2cc(-n3c(C(F)(F)F)nc4ccccc43)n(CCC#N)n2)cc1	40	-10%	13µM*	x
CCCCN(Cc1ccccc1)C(=O)c1oc(=O)c2ccccc2c1-c1ccc(C)cc1	-39	x	x	x
CCn1cc(CN2CCC(C(=O)Nc3ccc(Oc4cccnc4)cc3)CC2)c(C)n1	-22	14%	u	5%
COc1ccc(S(=O)(=O)Nc2cc(SCC(=O)O)c(O)c3ccccc23)cc1	u	u	4.1µM*	u
COc1ccc(N(CC(=O)N2CCc3ccccc3C2)S(=O)(=O)c2c(C)nn(C)c2C)cc1	24	-7%	x	1.2µM*
COC(=O)C[C@@H]1C=C[C@@H](NC(=O)C2CCC2)[C@@H](CO)O1	-24	x	x	x
O=C(COc1ccccc1F)Nc1ccc2nc(SCC(=O)N3CCc4ccccc43)sc2c1	-34	x	x	x
Cc1ccc(NC(=O)Cn2c(=O)cnc3ccccc32)cc1S(=O)(=O)N1CCCCC1	u	11µM*	u	u
CCOC(=O)c1c(NC(=O)CNCCO)sc(C)c1C	7	u	-2%	u
CC(=O)c1c(N2CCN(Cc3ccccc3)CC2)[nH]c(-c2ccccc2)nc1=S	x	-5%	4.7µM*	-101%
O=C(C1CCCN(Cc2cc(Br)ccc2O)C1)N1CCCCC1 (centres undefined)	u	-17%	8.3µM*	u
CCOC(=O)c1scc(-c2ccc(C)cc2)c1S(=O)(=O)Nc1cc(Cl)ccc1OC	-22	x	x	x
Cc1ccc(NC(=O)Cn2ncc(Cl)c(Cl)c2=O)cc1S(=O)(=O)N1CCCCC1	0	10µM*	u	u
O=C(c1ccc2c(c1)OCO2)N(c1ccc(Br)cc1)C1C=CS(=O)(=O)C1 (centres undefined)	-60*	8%	-7%	4%
CCSC1(SCC)N=C(N)C2(C#N)C(c3ccc(OC)c(OC)c3OC)C12C#N (centres undefined)	3	8.9µM*	u	12%
SMILES	HCMV antiviral	HCV inhibitor	Pf growth 48h	Pf growth 96h
O=C(NC1CCCc2ccccc21)C1CCC(CNS(=O)(=O)c2cccc3nsnc23)CC1 (centres undefined)	-16	1%	x	3.7µM*
Cc1cc(C)c(NC(=O)C2CCN(c3nc4ccccc4n4cccc34)CC2)c(C)c1	32	x	x	x
Cc1ccccc1NC(=O)Cn1c(=O)n(CCC(=O)N2CCc3ccccc3C2)c(=O)c2ccccc21	13	x	x	x
COc1ccc(C(=O)NC(=S)NNC(=O)c2cnccn2)cc1OC	u	u	-15%	u
Cc1cc(C)c(NC(=O)C2C(=O)Nc3ccccc3C(=O)N2C(C)(C)C)c(C)c1 (centres undefined)	-14	x	x	x
CCC(=O)Nc1ccccc1-c1nc2ccccc2n(C(C)C(=O)Nc2cccc(Cl)c2C)c1=O (centres undefined)	-12	x	x	x
O=C(c1cccc(Cl)c1)N1CCC(=O)N([C@H](COCc2ccccc2)Cc2ccccc2)CC1	20	x	x	x
Cc1ccc(NC(=O)CN2C(=O)COc3ccc(S(=O)(=O)N4CCCC4)cc32)cc1C	44	-12%	u	u
COc1ccccc1-c1c(C)oc2cc(OC(=O)c3ccco3)ccc2c1=O	31	-13%	17%	u
CCCN1C(=O)c2[nH]nc(-c3ccccc3O)c2C1c1cccc(OCc2ccccc2)c1 (centres undefined)	-13	x	x	x
CCOC(=O)N1CCN(S(=O)(=O)c2ccc(C(=O)Nc3sc4c(c3C(N)=O)CC(C)(C)NC4(C)C)cc2)CC1	-11	0%	12µM*	u
COc1ccc(NC(=O)c2nc(S(C)(=O)=O)ncc2N(Cc2ccc(C)cc2)Cc2ccco2)cc1Cl	6	x	x	x
CCC(C)NC(=O)c1cn(CC)c2cc(N3CCN(C(=O)c4ccco4)CC3)c(F)cc2c1=O (centres undefined)	-23	14µM*	5.9µM*	4.1µM*
CCN(CCCNC(=O)CC(C(=O)N1CCc2ccccc21)n1ccnc1)c1cccc(C)c1 (centres undefined)	-11	-4%	10µM*	u
Cc1noc2ncc(C(=O)c3cc(F)ccc3O)cc12	24	-15%	x	8.3µM*
O=C(Nc1cccc2ccccc12)NC1CCCCC1	0	u	45%	0.83µM*
Cc1cc(CC(C)C)n(-c2nc3ccccc3c(=O)n2OCC(=O)N(C)C)n1	0	11%	-9%	0%
Cc1nnc(NC(=O)CSc2ncnc3c2cnn3-c2ccccc2C)s1	-6	0%	4%	59%
CN1C(=O)C(O)(CC(=O)c2cccc(-n3cccc3)c2)c2ccccc21 (centres undefined)	-3	-1%	9.3µM*	-2%
COc1cc(-c2cc3n(C)c(C)c(CCC(=O)NCc4ccccc4)c(=O)n3n2)cc(OC)c1OC	73	x	x	x
Cc1ccc(-n2nnnc2SCC(=O)Nc2cccnc2Cl)cc1	-11	-30%	13%	26%
O=C1c2oc3ccc(Br)cc3c(=O)c2C(c2cccnc2)N1Cc1ccco1 (centres undefined)	x	x	x	-9%[5.75 µM]
O=Cc1c(Sc2ccccn2)nc2ccccn2c1=O	149	35µM*	u	u
Cc1nn(-c2nnc(NCc3ccccc3)nn2)c(C)c1Br	-34	-26%	0.59µM*	0.33µM*
O=c1ccn(-c2cccc(C(F)(F)F)c2)nc1-c1ccn(-c2ccccc2F)n1	-39	-6%	u	5.9µM*
CCCNC(=O)C1(C)CCCN(Cc2ccccc2Cl)C1 (centres undefined)	-77*	x	x	x
O=C(CCC1N=C2c3ccccc3N=C(SCC(=O)Nc3ccccc3F)N2C1=O)NCc1ccco1 (centres undefined)	16	x	x	x
CCOC(=O)c1c(NC(=O)CSc2nc(-c3ccc(OC)cc3)cc(C(F)(F)F)n2)sc(C)c1C	-15	x	x	x
COC(=O)c1sccc1S(=O)(=O)N1CCN(c2ccc(C)cc2C)CC1	-6	x	x	x
Cc1ccc(NC(=O)CC(=O)c2ccc([N+](=O)[O-])cc2)cc1S(=O)(=O)Nc1cccc(Cl)c1	u	10µM*	u	u
